This is part of a sample that, as a whole, favours compounds with a hit. Of some 79,000 tested, about 15% had one in any assay. Values without a mark were called inactive. Calls of active or inactive are those of the source. No stated cut-off is given here; in the data, active means growth inhibition above about 70%; inactive means the rest.
Test: NCI Yeast Anticancer Drug Screen. Data for the CLN2oe strain (AID 163);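 further: 0% = growth of vehicle-only control cultures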
Conditions: S. cerevisiae CLN2oe strain, active compounds read high
Experimental: Growth inhibition of yeast strains with defined genetic alterations is measured as a screen for potential anti-cancer activity. Selected strains with alterations in DNA damage repair or cell cycle control were exposed to compounds and growth inhibition was measured relative to vehicle treated controls. The strain used in this assay is CLN2oe

Structure (SMILES) | growth inhibition (at 1.2 µM) [%] | growth inhibition (at 3.7 µM) [%] | growth inhibition (at 11.0 µM) [%] | growth inhibition (at 33.0 µM) | growth inhibition (at 100.0 µM)
O=c1nc2n(Cc3ccccc3)c3ccccc3nc-2c(=O)[nH]1 | -12 | -7 | 3 | 5% | 0%
COc1cc([C@@H]2c3cc4c(cc3[C@@H](Nc3ccc(NC(=O)c5cc([N+](=O)[O-])cn5C)cc3)[C@H]3COC(=O)[C@H]23)OCO4)cc(OC)c1O | 19 | 23 | 44 | 58% | 77% (active)
CCc1cc(O)c(Cl)c(C)c1Cl | 18 | -21 | 1 | 28% | 71% (active)
CCCCCCCCCCCCCCCCCC(=O)NCCCN(C)C | -35 | -37 | -80 | 97% (active) | 97% (active)
CC1=NOC(=O)/C1=C/c1ccc2c(c1)OCO2 | -5 | 3 | 9 | 15% | 9%
CC(O)=NC(Cc1ccc2ccccc2c1)C(O)=NC(Cc1ccc(Cl)cc1)C(O)=NC(Cc1c[nH]c2ccccc12)C(O)=NC(CO)C(O)=NC(Cc1ccc(O)cc1)C(O)=NC(CCCN=C(N)N)C(O)=NC(CC(C)C)C(O)=NC(CCCN=C(N)N)C(=O)N1CCCC1C(O)=NC(C)C(=N)O (stereo not given) | -4 | 0 | 3 | 19% | 32%
C=C(C(=C)n1nnc(C(=O)OC)c1C(=O)OC)n1nnc(C(=O)OC)c1C(=O)OC | -2 | -1 | -4 | 0% | -4%
CCOC(=N)c1ccc(O)c(OC)c1 | -2 | -5 | 1 | -3% | -1%
